These results are taken from PubChem BioAssay.

Structures are written as SMILES. Active and inactive are the calls of the source.

A short description of test [1]: A549 cell viability effects, profiling panel, calcein-AM fluorescence, 48 h, basal (AID 1162). To be noted: higher = more signal.
Test [2] can be described thus: adipocyte viability effects, profiling panel, cell-based, 3T3-L1 adipocytes, calcein-AM fluorescence, 48 h, basal (AID 1163). To be noted: 3T3-L1 adipocytes viability, higher = more signal.
A short description of test [3]: HepG2 cell viability effects, profiling panel, calcein-AM fluorescence, 48 h, basal (AID 1164). To be noted: higher = more signal.
Test [4] is described as follows: MM1S cell viability effects, profiling panel, calcein-AM fluorescence, 48 h, basal (AID 1165).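 Also: viability of MM1S multiple myeloma cells under basal unstimulated conditions.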 The note with it: higher = more signal.
Test [5] is described as follows: basal RPMI8226 viability, no added stimulus, profiling panel, cell-based, calcein-AM fluorescence, 48 h, PK04 Diversity Set (AID 1166).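 Also: cells grown under basal conditions without added stimulus.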 The note with it: RPMI8226 myeloma viability, higher = more signal.
Test [6] can be described thus: basal HepG2 mitochondrial membrane potential changes, profiling panel, cell-based, JC-1 fluorescence, 24 h, 100 nL compound (AID 1167). To be noted: higher = more signal.
The nature of test [7]: basal 3T3-L1 adipocyte mitochondrial potential changes, profiling panel, cell-based, JC-1 fluorescence, 3T3-L1 adipocytes, 24 h, 100 nL compound (AID 1168). To be noted: JC-1 mitochondrial fluorescence, higher = more signal, called active from +8 up or from −8 down.
The nature of test [8]: basal RPMI8226 mitochondrial membrane potential changes, profiling panel, cell-based, JC-1 fluorescence, 24 h, 100 nL compound (AID 1169). To be noted: RPMI8226 myeloma, JC-1 mitochondrial potential fluorescence, higher = more signal.
The nature of test [9]: basal MM1S mitochondrial membrane potential changes, profiling panel, cell-based, JC-1 fluorescence, 24 h, 100 nL compound (AID 1170). To be noted: higher = more signal.
Test [10] in a line: A549 lung cancer cell viability effects, profiling panel, resazurin fluorescence, 24 h, PK04 Diversity Set (AID 1171). The note with it: higher = more signal, called active from +8 up or from −8 down. A general note: The colour change of resazurin is a common sign of viable cells or microbes.
Also: test concentration not given here.

In the case of `CN(C)c1ccc(C(O)C2C=CC3C(=O)N(c4ccccc4)C(=O)C3N2Nc2ccc([N+](=O)[O-])cc2)cc1` (stereo not given), the z-score in test [1] is -0.455; in [2] it was -1.25; in [3] it was 0.583; in [4] it was -0.676; in test [5], -0.215; in [6], -1.01. The z-score is -2.19 (inactive) in [7], -0.296 in test [8], -0.907 in test [9] and -0.272 (inactive) in [10].
For the molecule `CCCCC(O)C1C=CC2C(=O)N(c3ccccc3)C(=O)C2N1Nc1ccc(C(C)C)cc1` (stereo not given), the z-score in test [1] was -0.341; in test [2], -1.52; in test [3], 1.6; in [4], -0.603; in test [5] it was -0.216; in test [6] it was -1.29. The z-score in test [7] was -1.04 (inactive); in test [8], -0.749; in test [9] it was -0.557; in [10], -0.762 (inactive).
Consider `CCCCCCc1nc(C2CC2)cc2c1[Si](C(C)C)(C(C)C)OC2`, for which the z-score in test [1] was -0.315; in test [2], 0.865; in [3], -0.131; in test [4], -2.26; in test [5], -1.92; in test [6], -1.01. For the same molecule, the z-score is -0.0319 (inactive) in test [7], -0.651 in test [8], -0.00829 in test [9] and -0.366 (inactive) in test [10].
On to `COc1ccccc1CN1C(=O)c2ccccc2[C@](Cc2ccccc2I)(C(=O)NCC(F)(F)F)[C@@H]1c1ccc(CO)cc1`, for which the z-score in [1] is -0.698; in [2], 0.95; in test [3] it was -0.568; in test [4], -2.39; in [5], -4.25; in [6], 0.349. For the same molecule, the z-score was -1.39 (inactive) in [7], -0.68 in test [8], -0.176 in test [9] and 0.12 (inactive) in test [10].
Turning to `COC(=O)c1c(CC[C@@H](CO)NC(=O)N2CCC[C@H]2Cn2cc(Cc3ccccc3)nn2)oc(C(C)=O)c1C(=O)OC`, the z-score in test [1] was -0.105; in test [2], -0.25; in test [3] it was -0.904; in test [4] it was 0.823; in test [5], -1.41; in test [6], -0.123. In addition, the z-score in [7] is -0.0157 (inactive); in test [8], 0.127; in test [9], -0.236; in [10] it was 0.435 (inactive).
Turning to `COCCCNC(=O)[C@@]1(Sc2ccc(C)cc2)CC(=O)N(C2CCCCC2)[C@@H]1c1ccc(CO)cc1`, the z-score in test [1] was -0.162; in test [2], 0.152; in [3] it was -0.574; in test [4], -1.59; in test [5] it was -1.45; in test [6], -0.155. In addition, the z-score in [7] was 1.07 (inactive); in test [8], 0.855; in test [9], 0.2; in [10], 0.377 (inactive).
As for `CC1CC/C=C\[C@H]2OC34C=CCN(C(C)C)C(=O)[C@H]3N(CCCCCCO)C(=O)[C@@H]4C2C(=O)O1` (stereo not given in full), the z-score was -0.868 in test [1]; 1.53 in test [2]; 0.25 in test [3]; 1.2 in test [4]; 0.626 in test [5]; -0.0558 in test [6]. Further, the z-score in test [7] is -0.0814 (inactive); in test [8] it was -0.426; in [9], -1.04; in [10] it was 0.599 (inactive).
Regarding `CC(C)(C)N1CC=CC23O[C@@H]4C=CCOC(=O)[C@@H]4[C@H]2C(=O)N(CCCCCCO)[C@@H]3C1=O` (stereo not given in full), the z-score was -0.127 in test [1]; -0.739 in [2]; -0.165 in test [3]; 1.53 in test [4]; 0.0749 in test [5]; -0.403 in test [6]. In addition, the z-score in [7] was 0.567 (inactive); in test [8] it was 0.799; in test [9], -0.112; in test [10] it was -0.0435 (inactive).
With `O=C1C2C=CC(C(O)c3ccc(F)cc3)N(n3cnnc3)C2C(=O)N1Cc1ccccc1` (stereo not given), the z-score in [1] is -0.184; in test [2], 0.799; in test [3], -1; in test [4], -0.0875; in [5], -1.08; in test [6], -0.518. The z-score in test [7] was -0.633 (inactive); in test [8], -0.0973; in test [9], 0.0911; in [10], -1.29 (inactive).
Take `CCOc1cc(C(O)C2C=CC3C(=O)N(c4ccccc4)C(=O)C3N2Nc2ccc(C#N)cc2)ccc1O` (stereo not given): the z-score in test [1] was -0.403; in [2], -0.958; in [3] it was 0.264; in test [4] it was -1.49; in test [5], -1.01; in test [6], -2.67. Besides, the z-score was -1.55 (inactive) in test [7], 0.674 in [8], -0.443 in [9] and -0.883 (inactive) in test [10].
For the molecule `CCCC[C@@H]1C[C@H]1[C@@H](NC(=O)c1cccs1)c1ccc(C(F)(F)F)cc1`, the z-score in test [1] is -1.36; in [2], -0.249; in [3], -0.655; in [4], -0.771; in [5] it was -1.47; in [6], -1.04. Besides, the z-score is -1.23 (inactive) in test [7], 0.404 in test [8], -0.917 in test [9] and 0.724 (inactive) in [10].
As for `[N-]=[N+]=Nc1ccccc1[C@H]1OC(c2ccc(OCCCO)cc2)=N[C@@]1(CCS(=O)(=O)c1ccccc1)C(=O)NCCN1CCOCC1`, the z-score is 0.101 in test [1]; -0.223 in [2]; 0.0355 in test [3]; -0.387 in test [4]; -0.161 in test [5]; 0.816 in [6]. For the same molecule, the z-score was -0.374 (inactive) in [7], 0.184 in test [8], -0.691 in test [9] and 1.22 (inactive) in [10].
With `COc1ccc(-c2nc(-c3ccccc3)c3c(c2C)CO[Si]3(C(C)C)C(C)C)cn1`, the z-score in [1] was -0.0364; in [2], -0.628; in test [3], -0.292; in [4] it was -1.03; in test [5] it was -3.63; in test [6], -0.922. For the same molecule, the z-score in test [7] was -1.72 (inactive); in test [8], -0.443; in [9], -0.294; in test [10] it was 1.95 (inactive).
On to `C[N+](C)(C)CCCCCCNC(=O)[C@H]1C[C@H]2C(=O)N[C@@H](Cc3ccccc3)C(=O)N2[C@H]1c1ccc(O)cc1`, for which the z-score is -0.367 in [1]; -1.42 in test [2]; 0.557 in [3]; 0.401 in test [4]; 0.757 in [5]; -0.216 in test [6]. Further, the z-score in [7] is 0.508 (inactive); in test [8] it was 0.21; in test [9], -0.79; in test [10], -0.0203 (inactive).
As for `[N-]=[N+]=NCc1ccccc1C[C@]1(C(N)=O)N=C(c2ccc(OCCCO)cc2)O[C@H]1c1ccccc1`, the z-score in [1] is -0.277; in test [2] it was -0.0112; in test [3], -0.284; in [4], -2.25; in test [5], -1.04; in [6], -0.417. Also, the z-score in [7] is 0.587 (inactive); in [8], -0.715; in test [9], -0.464; in test [10] it was 0.004 (inactive).
